# Test results published in PubChem BioAssay (EPA / NIEHS).
# Activity calls are given as the source filed them. The calls were made as follows: active = hit-call score of the fitted dose curve at least 0.9, where 1 is the maximum; inactive = score below 0.9.
# Key:
# Details in all cases: mRNA level, 48 h; actives raise or lower the signal
# [1] = read-out: Hypoxia-inducible factor 1-alpha (Homo sapiens) (UniProt Q16665); assay: LTEA_HepaRG_HIF1A: Life Technologies and Expression Analysis (LTEA) Assay for Hypoxia-inducible factor 1 (HIF1A) Trancription factor using HepaRG (AID 2283503)
# Summary of the method: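 Differentiated HepaRG cells in serum-free induction medium exposed 48 h, in duplicate, to 8-point half-log series from 100 uM in 0.5% DMSO. HIF1A mRNA measured by TaqMan qRT-PCR, normalized to ACTB/GAPDH/POLR2A, fitted bidirectionally versus DMSO.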
# [2] = read-out: 3-Hydroxy-3-Methylglutaryl-CoA Synthase 2 (HMGCS2), HMGCS2 (gene 3158); assay: LTEA_HepaRG_HMGCS2: Life Technologies and Expression Analysis (LTEA) Assay for 3-Hydroxy-3-Methylglutaryl-CoA Synthase 2 (HMGCS2) using HepaRG (AID 2283504)
# Summary of the method: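 HepaRG, plated 48 h then switched to serum-free induction media; cmpd 8-pt, max 100 uM, 1/2-log, 0.5% DMSO, n=2, 48 h. HMGCS2 mRNA by Fluidigm TaqMan qRT-PCR, ACTB/GAPDH/POLR2A norm; bidirectional fit vs DMSO.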
# [3] = read-out: HGF (gene 3082); assay: LTEA_HepaRG_HGF: Life Technologies and Expression Analysis (LTEA) Assay for Hepatocyte Growth Facto (HGF) using HepaRG (AID 2283505)
# Summary of the method: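 Read-out is HGF transcript level by qRT-PCR, normalized to three housekeeping genes, fitted bidirectionally against 0.5% DMSO vehicle. Human HepaRG cells received test chemicals for 48 h at up to 100 uM.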
# [4] = read-out: Intercellular Adhesion Molecule 1 (ICAM1), ICAM1 (gene 3383); assay: LTEA_HepaRG_ICAM1: Life Technologies and Expression Analysis (LTEA) Assay for Intercellular Adhesion Molecule 1 (ICAM1) using HepaRG (AID 2283507)
# Summary of the method: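 Readout is qRT-PCR mRNA level, normalized to three housekeeping genes and fitted bidirectionally against 0.5% DMSO vehicle. Human HepaRG cultures received compound for 48 h, top concentration 100 uM with half-log dilutions.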
# [5] = read-out: Insulin-like growth factor-binding protein 1 (IGFBP1), IGFBP1 (gene 3484); assay: LTEA_HepaRG_IGFBP1: Life Technologies and Expression Analysis (LTEA) Assay for Insulin-like growth factor-binding protein 1 (IGFBP1) using HepaRG (AID 2283508)
# Summary of the method: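 Thawed HepaRG cells are plated for 48 h, switched to serum-free induction medium, then dosed in duplicate for another 48 h (100 uM top, half-log steps). Lysates in RLT go to qRT-PCR, and gain or loss of signal is fitted relative to vehicle.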
# [6] = read-out: Interleukin 6 (IL6), IL6 (gene 3569); assay: LTEA_HepaRG_IL6: Life Technologies and Expression Analysis (LTEA) Assay for Interleukin 6 (IL6) using HepaRG (AID 2283509)
# Summary of the method: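 HepaRG cells exposed in duplicate for 48 h to eight half-log concentrations, top 100 uM, in 0.5% DMSO serum-free induction medium. mRNA measured by qRT-PCR, normalized to ACTB, GAPDH and POLR2A. Bidirectional fit versus DMSO.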
# [7] = read-out: Interleukin 6 Receptor (IL6R), IL6R (gene 3570); assay: LTEA_HepaRG_IL6R: Life Technologies and Expression Analysis (LTEA) Assay for Interleukin 6 Receptor (IL6R) using HepaRG (AID 2283510);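 as to AC50: differentiated human HepaRG liver cells in serum-free induction medium; TaqMan qRT-PCR signal normalized to ACTB GAPDH and POLR2A housekeeping genes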
# Summary of the method: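 Differentiated HepaRG cells, plated 48 h, then exposed in duplicate for 48 h in serum-free induction medium to 8 half-log concentrations (top 100 uM, 0.5% DMSO). IL6R mRNA measured by TaqMan qRT-PCR, normalized to ACTB/GAPDH/POLR2A; bidirectional fit vs DMSO.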
# [8] = read-out: Potassium channel subfamily K member 1 (KCNK1), KCNK1 (gene 3775); assay: LTEA_HepaRG_KCNK1: Life Technologies and Expression Analysis (LTEA) Assay for Potassium channel subfamily K member 1 (KCNK1) using HepaRG (AID 2283511)
# Summary of the method: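 Differentiated HepaRG cells, 48 h exposure in serum-free induction medium with 0.5% DMSO; 8 concentrations, half-log from 100 uM, duplicate. KCNK1 mRNA by qRT-PCR, normalized to ACTB, GAPDH, POLR2A; bidirectional fit vs DMSO.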
# [9] = read-out: Keratin 19 (KRT19), KRT19 (gene 3880); assay: LTEA_HepaRG_KRT19: Life Technologies and Expression Analysis (LTEA) Assay for Keratin 19 (KRT19) using HepaRG (AID 2283512)
# Summary of the method: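 KRT19 transcript levels, measured by Fluidigm qRT-PCR against three housekeeping genes, are fitted for gain or loss of signal relative to DMSO. Human HepaRG cells receive test chemicals (top 100 uM, half-log steps, 0.5% DMSO) for 48 hours.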
# [10] = read-out: Insulin Like Growth Factor 1 (IGF1), IGF1 (gene 3479); assay: LTEA_HepaRG_IGF1: Life Technologies and Expression Analysis (LTEA) Assay for Insulin Like Growth Factor 1 (IGF1) using HepaRG (AID 2283506)
# Summary of the method: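 Differentiated HepaRG cells in serum-free induction medium, exposed 48 h in duplicate to 8 half-log concentrations up to 100 uM in 0.5% DMSO. IGF1 mRNA by Fluidigm qRT-PCR, normalised to ACTB, GAPDH and POLR2A.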
# Sequence of Hypoxia-inducible factor 1-alpha (Homo sapiens) (Q16665 whole entry, looked up): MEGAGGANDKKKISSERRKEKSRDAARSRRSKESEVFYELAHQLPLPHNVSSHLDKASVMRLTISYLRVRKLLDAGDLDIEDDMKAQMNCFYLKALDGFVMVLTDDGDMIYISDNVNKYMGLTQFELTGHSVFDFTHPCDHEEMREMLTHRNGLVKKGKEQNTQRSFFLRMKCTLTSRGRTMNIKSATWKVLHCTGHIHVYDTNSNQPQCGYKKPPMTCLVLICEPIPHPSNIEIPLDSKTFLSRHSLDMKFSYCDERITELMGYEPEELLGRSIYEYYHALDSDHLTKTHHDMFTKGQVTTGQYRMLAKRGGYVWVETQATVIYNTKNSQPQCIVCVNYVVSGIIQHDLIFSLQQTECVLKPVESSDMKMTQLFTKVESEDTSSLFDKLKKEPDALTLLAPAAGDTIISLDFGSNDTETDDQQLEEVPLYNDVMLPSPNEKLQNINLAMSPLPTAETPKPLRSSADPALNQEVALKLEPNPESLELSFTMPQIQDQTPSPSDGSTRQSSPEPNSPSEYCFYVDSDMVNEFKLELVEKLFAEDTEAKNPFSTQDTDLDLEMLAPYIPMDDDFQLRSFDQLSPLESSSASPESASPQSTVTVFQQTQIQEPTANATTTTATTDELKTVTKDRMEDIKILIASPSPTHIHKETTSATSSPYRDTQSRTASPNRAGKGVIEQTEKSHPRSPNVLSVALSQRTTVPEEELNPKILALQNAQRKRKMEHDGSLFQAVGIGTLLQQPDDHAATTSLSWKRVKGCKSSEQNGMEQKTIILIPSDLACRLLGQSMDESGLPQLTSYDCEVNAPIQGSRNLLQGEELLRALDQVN
compound,measurement,setting,value
Nc1ccc(Nc2ccccc2)cc1,AC50,[1],50 µM (active)
same,AC50,[2],60.9 µM (active)
same,outcome,[3],inactive
same,outcome,[4],inactive
same,outcome,[5],inactive
same,outcome,[6],inactive
same,outcome,[7],inactive
same,outcome,[8],inactive
same,AC50,[9],50 µM (active)
CCOCCO,outcome,[1],inactive
same,outcome,[2],inactive
same,outcome,[3],inactive
same,outcome,[10],inactive
same,outcome,[4],inactive
same,outcome,[5],inactive
same,outcome,[6],inactive
same,outcome,[7],inactive
same,outcome,[8],inactive
same,outcome,[9],inactive
Cc1ccc(C)c(O)c1,outcome,[1],inactive
same,outcome,[2],inactive
same,outcome,[3],inactive
same,outcome,[4],inactive
same,outcome,[5],inactive
same,outcome,[6],inactive
same,outcome,[7],inactive
same,outcome,[8],inactive
same,outcome,[9],inactive
CCNc1ccccc1,outcome,[1],inactive
same,outcome,[2],inactive
same,outcome,[3],inactive
same,outcome,[4],inactive
same,outcome,[5],inactive
same,outcome,[6],inactive
same,outcome,[7],inactive
same,outcome,[8],inactive
same,outcome,[9],inactive
C=CCCCCCCCCC(=O)O,outcome,[1],inactive
same,outcome,[2],inactive
same,outcome,[3],inactive
same,outcome,[10],inactive
same,outcome,[4],inactive
same,outcome,[5],inactive
same,outcome,[6],inactive
same,outcome,[7],inactive
same,outcome,[8],inactive
same,outcome,[9],inactive
CCN(C(=O)c1cc(C)cc(OC[C@H](C)Nc2ccncc2)c1)C(C)C,outcome,[1],inactive
same,AC50,[2],33.8 µM (active)
same,AC50,[3],33.8 µM (active)
same,AC50,[10],33.8 µM (active)
same,outcome,[4],inactive
same,outcome,[5],inactive
same,AC50,[6],33.8 µM (active)
same,outcome,[7],inactive
same,outcome,[8],inactive
same,AC50,[9],19.3 µM (active)
CCOc1cccc(-n2cc(C(=O)N3CCN(c4cc(C(=O)O)c5ccccc5c4)CC3)nc2-c2ccc(C)cc2)c1,AC50,[1],75 µM (active)
same,AC50,[2],33.7 µM (active)
same,AC50,[3],21.1 µM (active)
same,outcome,[4],inactive
same,AC50,[5],12.9 µM (active)
same,AC50,[6],74.2 µM (active)
same,AC50,[7],68.9 µM (active)
same,outcome,[8],inactive
same,AC50,[9],16.2 µM (active)
CCCCCCc1ccc(O)cc1O,outcome,[1],inactive
same,outcome,[2],inactive
same,outcome,[3],inactive
same,outcome,[4],inactive
same,outcome,[5],inactive
same,outcome,[6],inactive
same,outcome,[7],inactive
same,outcome,[8],inactive
same,outcome,[9],inactive
CNS(=O)(=O)c1cc(C(=O)N2CCC(CCN3C4CCC3CC(n3c(C)nc5ccccc53)C4)(c3cccc(F)c3)CC2)c(Cl)cc1F (stereo not drawn),outcome,[1],inactive
same,AC50,[2],23.5 µM (active)
same,outcome,[3],inactive
same,AC50,[10],16.3 µM (active)
same,AC50,[4],26.4 µM (active)
same,AC50,[5],30.5 µM (active)
same,outcome,[6],inactive
same,outcome,[7],inactive
same,outcome,[8],inactive
same,AC50,[9],18.3 µM (active)
CNCc1ccc(NC(=O)c2c[nH]c3c2C(=O)CCC3)cc1,outcome,[1],inactive
same,outcome,[2],inactive
same,outcome,[3],inactive
same,outcome,[4],inactive
same,outcome,[5],inactive
same,outcome,[6],inactive
same,outcome,[7],inactive
same,outcome,[8],inactive
same,outcome,[9],inactive
O=C(NS(=O)(=O)/C=C/c1ccccc1)c1ccc(F)cc1Cl,outcome,[1],inactive
same,AC50,[2],27.9 µM (active)
same,outcome,[3],inactive
same,outcome,[4],inactive
same,outcome,[5],inactive
same,outcome,[6],inactive
same,outcome,[7],inactive
same,outcome,[8],inactive
same,outcome,[9],inactive
Cc1ccc(N)cc1O,outcome,[1],inactive
same,outcome,[3],inactive
same,outcome,[10],inactive
same,outcome,[4],inactive
same,outcome,[5],inactive
same,outcome,[6],inactive
same,outcome,[7],inactive
same,outcome,[8],inactive
same,outcome,[9],inactive
CCCC(=O)OCC,outcome,[1],inactive
same,outcome,[3],inactive
same,outcome,[10],inactive
same,outcome,[4],inactive
same,outcome,[5],inactive
same,outcome,[6],inactive
same,outcome,[7],inactive
same,outcome,[8],inactive
same,outcome,[9],inactive
CCc1cc(SCc2sc(-c3ccc(C(F)(F)F)cc3)nc2CN2CCN(c3ccc(OC)cc3)CC2)ccc1OCC(=O)O,AC50,[1],91.1 µM (active)
same,AC50,[2],77.1 µM (active)
same,AC50,[3],7.66 µM (active)
same,AC50,[4],92.9 µM (active)
same,AC50,[5],88.6 µM (active)
same,AC50,[6],86 µM (active)
same,AC50,[7],26.2 µM (active)
same,AC50,[8],9.11 µM (active)
same,AC50,[9],94 µM (active)
Cc1c(-c2cccnc2)c2ccccc2n1CCCCC(=O)O,outcome,[1],inactive
same,outcome,[3],inactive
same,outcome,[10],inactive
same,outcome,[4],inactive
same,outcome,[5],inactive
same,outcome,[6],inactive
same,outcome,[7],inactive
same,outcome,[8],inactive
same,outcome,[9],inactive
O=C(O)CCN(C1(C(=O)NO)CCCC1)S(=O)(=O)c1ccc(Oc2ccc(F)cc2)cc1,outcome,[1],inactive
same,outcome,[3],inactive
same,outcome,[10],inactive
same,outcome,[4],inactive
same,outcome,[5],inactive
same,outcome,[6],inactive
same,outcome,[7],inactive
same,outcome,[8],inactive
same,outcome,[9],inactive
CC(=O)OCCC(C)C,outcome,[1],inactive
same,outcome,[3],inactive
same,outcome,[10],inactive
same,outcome,[4],inactive
same,outcome,[5],inactive
same,outcome,[6],inactive
same,outcome,[7],inactive
same,outcome,[8],inactive
same,outcome,[9],inactive
O=C1OC(=O)C2C3C=CC(C3)C12 (stereo not drawn),outcome,[1],inactive
same,outcome,[2],inactive
same,outcome,[3],inactive
same,outcome,[4],inactive
same,outcome,[5],inactive
same,outcome,[6],inactive
same,outcome,[7],inactive
same,outcome,[8],inactive
same,outcome,[9],inactive
O=C1CCCCCN1,outcome,[1],inactive
same,outcome,[3],inactive
same,outcome,[10],inactive
same,outcome,[4],inactive
same,outcome,[5],inactive
same,outcome,[6],inactive
same,outcome,[7],inactive
same,outcome,[8],inactive
same,outcome,[9],inactive
CC(=O)c1ccc2c(c1)[C@H](NC(=O)c1ccc(F)cc1)[C@@H](O)C(C)(C)O2,outcome,[1],inactive
same,outcome,[3],inactive
same,outcome,[10],inactive
same,outcome,[4],inactive
same,outcome,[5],inactive
same,outcome,[6],inactive
same,outcome,[7],inactive
same,outcome,[8],inactive
same,outcome,[9],inactive
O=C(O)CC(O)C(=O)O (stereo not drawn),outcome,[1],inactive
same,outcome,[3],inactive
same,outcome,[10],inactive
same,outcome,[4],inactive
same,outcome,[5],inactive
same,outcome,[6],inactive
same,outcome,[7],inactive
same,outcome,[8],inactive
same,outcome,[9],inactive
